The record followed here is PubChem BioAssay (Tox21).

Assay [1] addresses Thyrotropin-releasing hormone receptor (Homo sapiens) (UniProt P34981). Description: qHTS assay to identify small molecule agonists of the thyrotropin-releasing hormone receptor (TRHR) signaling pathway (AID 1346891; calls by dose curve; also: series mostly up to about 58 µM). The essentials:
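Readout was intracellular calcium fluorescence in TRHR-Hek293 cells. Cells were incubated 18 h, dye-loaded 2 h at 37 °C, and treated with compound in agonist mode.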

Assay [2] is described as follows: Human pregnane X receptor (PXR) small molecule agonists, qHTS cell viability counter screen (AID 1346977). Also: nearly all actives have a fitted effect of over 50% in size. In short, it runs like this: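 In each well, the PXR reporter HepG2 line was checked for viability: CellTiter-Fluor reagent added 23hr post-dosing, fluorescence read after 1hr incubation at 37C.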
A short description of assay [3]: Caspase-3/7 induction in HepG2 cells by small molecules, qHTS assay (AID 1346978). Also: nearly all actives have a fitted effect of over 15% in size. The essentials:
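Wild-type HepG2 cells, 2,000/well, settled 5 hr at 37 C and 5% CO2, then compound-treated for 17 hr; caspase-3/7 activity read by luminescent Caspase-Glo 3/7 after 30 min at room temperature.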

Assay [4] is described as follows: Caspase-3/7 induction in CHO-K1 cells by small molecules, qHTS cell viability counter screen (AID 1346979). Also: nearly all actives have a fitted effect of over 35% in size. In short, it runs like this:
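Following a 5hr settling period, CHO-K1 cells at 1,500 per well received DMSO-dissolved compounds. Cell viability was quantified 16hr later by CellTiter-Fluor fluorescence, measured after 1hr with reagent at 37C.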
(qHTS replaces the single test concentration by a dilution series.)

Assay [5] can be described thus: Caspase-3/7 induction in HepG2 cells by small molecules, qHTS cell viability counter screen (AID 1346981). Also: series mostly up to about 92 µM; nearly all actives have a fitted effect of over 30% in size. The essentials: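 Steps: seed 2,000 HepG2 cells per well; incubate 5 hr at 37 C; pin-add compounds in DMSO; incubate 16 hr; add CellTiter-Fluor; after 1 hr at 37 C and 5% CO2, read fluorescence.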
Assay [6] addresses Nuclear receptor subfamily 1 group I member 2 (Homo sapiens) (UniProt O75469). Description: Human pregnane X receptor (PXR) small molecule agonists, qHTS assay (AID 1346982). Also: nearly all actives have a fitted effect of over 35% in size. Also: potency is read from the fitted curve at half-maximal effect. In short, it runs like this: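 Agonist mode qHTS: PXR-Luc HepG2 cells plated 5 hr before DMSO-dissolved compounds were pinned in, cultured 24 hr at 37 C, 5% CO2; ONE-Glo luminescence readout.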
Assay [7] shares this target. Briefly: CYP3A4 induction through human pregnane X receptor (PXR) by small molecules, qHTS assay (AID 1346984). Also: nearly all actives have a fitted effect of over 40% in size. In short, it runs like this: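 Steps: seed DPX-2 cells, 5 hr at 37C; pin-transfer compounds; 24 hr at 37C; add Luciferin-IPA (3uM final), 3 hr at 37C; add One-Glo, 30 min RT; read luminescence.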
The target is the same in assay [8]. Briefly: Human pregnane X receptor (PXR) activation by small molecules, qHTS assay (AID 1346985). Also: nearly all actives have a fitted effect of over 40% in size. In short, it runs like this:
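DPX-2 cells (HepG2 co-transfected with a PXR response element and a CYP3A4-promoter luciferase construct) were seeded at 2,000 per well, rested 5 hr at 37C, then exposed to DMSO-dissolved compounds for 24 hr. Activation was read as luciferase luminescence.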

In assay [9] the target is Cytochrome P450 2C19 (Homo sapiens) (UniProt P33261). Description: Cytochrome P450 Family 2 Subfamily C Member 19 (CYP2C19) small molecule antagonists: luciferase reporter qHTS assay (AID 1671197). Also: nearly all actives have a fitted effect of over 65% in size. Also: potency is read from the fitted curve at half-maximal effect. The essentials: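 Compounds were tested on CYP2C19 activity via proluciferin conversion to luciferin. The 37C, 1 h reaction followed NADPH addition; detection reagent stopped it.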
A general note: In a reporter assay the amount or activity of a reporter protein is the signal.

Assay [10] addresses Cytochrome P450 1A2 (Homo sapiens) (UniProt P05177). Briefly: Cytochrome P450 Family 1 Subfamily A Member 2 (CYP1A2) small molecule antagonists: luciferase reporter qHTS assay (AID 1671199). Also: nearly all actives have a fitted effect of over 50% in size. Also: potency is read from the fitted curve at half-maximal effect. The essentials: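 Inhibition of CYP1A2 conversion of proluciferin to luciferin, detected by luminescence. Reaction run 1 h at room temperature with NADPH regeneration after brief compound preincubation.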

The target of assay [11] is Voltage-gated inwardly rectifying potassium channel KCNH2 (Homo sapiens) (UniProt Q12809). Briefly: Human Ether-a-go-go-Related Gene (hERG) channel small molecule antagonists: fluorescence cell-based qHTS assay (AID 1671200).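 Also: hERG-expressing U2OS cells given a thallium stimulus after FluxOR II dye loading; series mostly up to about 77 µM; nearly all actives have a fitted effect of over 50% in size.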 The essentials:
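In this thallium-flux screen, overnight-cultured U2OS cells bearing the channel are dye-loaded in darkness for an hour, rested 10 min at room temperature, and then monitored kinetically at 480/540 nm for two minutes post-stimulus.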
(Block of hERG is tested as a sign of cardiac risk.)

Assay [12] in a line: Caspase-3/7 induction in CHO-K1 cells by small molecules, qHTS assay (AID 1346980). Also: nearly all actives have a fitted effect of over 15% in size. In short, it runs like this: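 Wild-type CHO-K1 cells exposed to compounds for 17hr at 37 C, 5% CO2. Caspase-3/7 activity then measured by Caspase-Glo 3/7 luminescence after 30min at room temperature.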
In assay [13] the target is Nuclear receptor subfamily 1 group I member 2 (Rattus norvegicus) (UniProt Q9R1A7). Briefly: Rat pregnane X receptor (rPXR) activation by small molecules, qHTS assay (AID 1346983). Also: nearly all actives have a fitted effect of over 20% in size. The following applies: rPXR luciferase reporter cells, One-Glo luminescence, 24 h; stronger effect = higher value. The essentials:
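Cell-based rPXR activation assay: rPXR cells, 2,000 per well, rested 5hr at 37 C, then exposed to compounds in DMSO for 24 hr at 37 C. Luciferase activity read by One-Glo luminescence after 30 min at room temperature.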

The target of assay [14] is Cytochrome P450 2D6 (Homo sapiens) (UniProt P10635). Description: Cytochrome P450 Family 2 Subfamily D Member 6 (CYP2D6) small molecule antagonists: luciferase reporter qHTS assay (AID 1671196). Also: nearly all actives have a fitted effect of over 50% in size. Also: potency is read from the fitted curve at half-maximal effect. The essentials:
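P450-Glo format: CYP2D6 converts a proluciferin substrate to luciferin in an NADPH-driven reaction lasting 1 h at room temperature. Light output, proportional to CYP2D6 activity, reflects interference by test chemicals.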

The target of assay [15] is Cytochrome P450 3A4 (Homo sapiens) (UniProt P08684). Briefly: Cytochrome P450 Family 3 Subfamily A Member 4 (CYP3A4) small molecule antagonists: luciferase reporter qHTS assay (AID 1671201). Also: nearly all actives have a fitted effect of over 50% in size. Also: potency is read from the fitted curve at half-maximal effect. In short, it runs like this:
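CYP3A4 activity was followed with a P450-Glo proluciferin substrate. Test compounds in DMSO were preincubated 10 min; NADPH regeneration then ran 1 h, and light output was read 20 min after detection reagent.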

The target of assay [16] is Cytochrome P450 2C9 (Homo sapiens) (UniProt P11712). Briefly: Cytochrome P450 Family 2 Subfamily C Member 9 (CYP2C9) small molecule antagonists: luciferase reporter qHTS assay (AID 1671198). Also: nearly all actives have a fitted effect of over 50% in size. Also: potency is read from the fitted curve at half-maximal effect. The essentials: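 P450-Glo proluciferin substrate with CYP2C9 enzyme; 10 min RT preincubation, then NADPH regeneration 1 h at 37C; luciferin detection reagent 20 min RT, luminescence in relative luminescence units.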

The structures appear in SMILES notation. A number with no mark means an inactive call. Inconclusive results are not listed. The source made the active and inactive calls. Unless noted, calls follow the shape of the dose curve; as a rule, active = well fitted curve in the direction sought with a large enough effect in the repeat runs; inconclusive = weak or mixed curves; inactive = no such curve, though single readings can be large; an effect the other way counts as inactive or inconclusive.
% is scaled to controls: 0 for no effect and ±100 for the full control effect.

Chain of Cytochrome P450 3A4 (Homo sapiens) (P08684 whole entry, looked up): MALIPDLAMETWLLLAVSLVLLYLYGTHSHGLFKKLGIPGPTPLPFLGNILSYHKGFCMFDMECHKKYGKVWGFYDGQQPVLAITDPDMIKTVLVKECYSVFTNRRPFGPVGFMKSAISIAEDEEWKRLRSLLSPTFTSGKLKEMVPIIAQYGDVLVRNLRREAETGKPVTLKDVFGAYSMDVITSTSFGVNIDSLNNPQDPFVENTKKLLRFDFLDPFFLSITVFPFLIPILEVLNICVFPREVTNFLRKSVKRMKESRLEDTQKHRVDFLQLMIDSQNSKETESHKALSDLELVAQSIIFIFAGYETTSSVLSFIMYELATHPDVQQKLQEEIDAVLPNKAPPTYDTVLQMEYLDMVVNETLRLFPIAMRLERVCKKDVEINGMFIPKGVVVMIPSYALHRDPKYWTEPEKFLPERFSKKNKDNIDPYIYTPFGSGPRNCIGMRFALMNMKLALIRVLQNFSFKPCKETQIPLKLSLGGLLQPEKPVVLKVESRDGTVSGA
Chain of Voltage-gated inwardly rectifying potassium channel KCNH2 (Homo sapiens) (Q12809 whole entry, looked up): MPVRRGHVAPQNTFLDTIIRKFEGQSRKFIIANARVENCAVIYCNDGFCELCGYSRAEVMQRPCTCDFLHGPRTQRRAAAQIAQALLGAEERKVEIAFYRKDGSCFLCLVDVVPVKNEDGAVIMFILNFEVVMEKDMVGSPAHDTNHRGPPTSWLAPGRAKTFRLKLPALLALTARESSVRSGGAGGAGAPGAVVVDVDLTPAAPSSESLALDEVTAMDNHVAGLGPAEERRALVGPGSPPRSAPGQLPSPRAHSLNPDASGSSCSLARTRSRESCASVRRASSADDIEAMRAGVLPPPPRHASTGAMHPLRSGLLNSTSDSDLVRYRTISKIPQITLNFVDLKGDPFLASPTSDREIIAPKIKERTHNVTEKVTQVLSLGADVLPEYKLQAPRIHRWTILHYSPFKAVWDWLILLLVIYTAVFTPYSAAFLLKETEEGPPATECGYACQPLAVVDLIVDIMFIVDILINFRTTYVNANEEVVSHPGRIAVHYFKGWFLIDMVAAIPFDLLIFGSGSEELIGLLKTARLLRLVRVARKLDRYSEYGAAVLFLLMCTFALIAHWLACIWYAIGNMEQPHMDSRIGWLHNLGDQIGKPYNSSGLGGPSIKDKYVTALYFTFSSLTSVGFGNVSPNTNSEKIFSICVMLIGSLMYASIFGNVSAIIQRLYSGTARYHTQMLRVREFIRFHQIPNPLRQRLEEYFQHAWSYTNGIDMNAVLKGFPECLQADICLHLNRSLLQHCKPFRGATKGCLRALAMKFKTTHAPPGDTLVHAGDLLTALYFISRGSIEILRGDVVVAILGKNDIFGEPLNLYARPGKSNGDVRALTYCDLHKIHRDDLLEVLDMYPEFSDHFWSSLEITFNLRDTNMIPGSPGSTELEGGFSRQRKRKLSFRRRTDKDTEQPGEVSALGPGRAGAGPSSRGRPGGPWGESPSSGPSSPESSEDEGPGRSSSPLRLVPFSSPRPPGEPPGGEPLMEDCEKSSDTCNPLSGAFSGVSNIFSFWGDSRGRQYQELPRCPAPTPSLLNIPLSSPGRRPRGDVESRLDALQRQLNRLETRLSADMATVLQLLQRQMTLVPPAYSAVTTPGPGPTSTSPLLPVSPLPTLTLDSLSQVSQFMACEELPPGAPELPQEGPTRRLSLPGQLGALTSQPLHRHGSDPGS
Chain of Thyrotropin-releasing hormone receptor (Homo sapiens) (P34981 whole entry, looked up): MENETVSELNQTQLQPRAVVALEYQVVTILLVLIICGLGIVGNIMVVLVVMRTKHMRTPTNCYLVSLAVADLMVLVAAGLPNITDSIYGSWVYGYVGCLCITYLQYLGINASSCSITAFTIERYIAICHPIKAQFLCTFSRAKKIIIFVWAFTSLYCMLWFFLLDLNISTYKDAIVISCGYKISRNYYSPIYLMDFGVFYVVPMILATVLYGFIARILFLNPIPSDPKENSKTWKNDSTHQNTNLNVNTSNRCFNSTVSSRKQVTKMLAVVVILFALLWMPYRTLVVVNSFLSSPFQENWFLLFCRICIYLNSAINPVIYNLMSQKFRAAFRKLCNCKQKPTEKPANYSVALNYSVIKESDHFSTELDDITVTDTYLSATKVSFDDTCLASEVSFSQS
Chain of Cytochrome P450 2D6 (Homo sapiens) (P10635 whole entry, looked up): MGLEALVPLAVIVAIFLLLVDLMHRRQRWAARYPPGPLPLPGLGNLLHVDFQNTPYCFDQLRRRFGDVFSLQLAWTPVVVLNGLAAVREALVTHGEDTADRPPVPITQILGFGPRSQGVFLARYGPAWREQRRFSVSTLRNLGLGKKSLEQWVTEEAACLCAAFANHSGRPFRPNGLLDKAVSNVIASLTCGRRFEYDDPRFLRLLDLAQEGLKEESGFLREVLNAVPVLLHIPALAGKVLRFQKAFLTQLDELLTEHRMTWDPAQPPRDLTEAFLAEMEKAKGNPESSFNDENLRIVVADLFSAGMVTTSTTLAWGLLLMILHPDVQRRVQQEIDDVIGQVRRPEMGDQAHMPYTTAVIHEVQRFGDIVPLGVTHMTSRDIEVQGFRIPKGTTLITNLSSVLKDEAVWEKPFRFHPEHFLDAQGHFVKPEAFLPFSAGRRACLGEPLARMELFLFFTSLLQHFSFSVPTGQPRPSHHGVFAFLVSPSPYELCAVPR
Chain of Nuclear receptor subfamily 1 group I member 2 (Rattus norvegicus) (Q9R1A7 whole entry, looked up): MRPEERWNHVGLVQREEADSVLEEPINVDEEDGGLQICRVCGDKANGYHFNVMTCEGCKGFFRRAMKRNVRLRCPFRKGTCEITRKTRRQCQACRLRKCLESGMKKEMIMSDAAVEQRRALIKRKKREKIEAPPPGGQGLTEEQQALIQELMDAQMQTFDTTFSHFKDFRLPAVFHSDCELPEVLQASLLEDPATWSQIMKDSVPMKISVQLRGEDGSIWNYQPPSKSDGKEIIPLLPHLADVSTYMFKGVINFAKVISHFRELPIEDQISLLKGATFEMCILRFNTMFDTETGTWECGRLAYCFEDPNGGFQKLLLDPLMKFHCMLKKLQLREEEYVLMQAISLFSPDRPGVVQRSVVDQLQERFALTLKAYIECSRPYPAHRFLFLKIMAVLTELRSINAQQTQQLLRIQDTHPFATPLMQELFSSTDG
Chain of Cytochrome P450 2C19 (Homo sapiens) (P33261 whole entry, looked up): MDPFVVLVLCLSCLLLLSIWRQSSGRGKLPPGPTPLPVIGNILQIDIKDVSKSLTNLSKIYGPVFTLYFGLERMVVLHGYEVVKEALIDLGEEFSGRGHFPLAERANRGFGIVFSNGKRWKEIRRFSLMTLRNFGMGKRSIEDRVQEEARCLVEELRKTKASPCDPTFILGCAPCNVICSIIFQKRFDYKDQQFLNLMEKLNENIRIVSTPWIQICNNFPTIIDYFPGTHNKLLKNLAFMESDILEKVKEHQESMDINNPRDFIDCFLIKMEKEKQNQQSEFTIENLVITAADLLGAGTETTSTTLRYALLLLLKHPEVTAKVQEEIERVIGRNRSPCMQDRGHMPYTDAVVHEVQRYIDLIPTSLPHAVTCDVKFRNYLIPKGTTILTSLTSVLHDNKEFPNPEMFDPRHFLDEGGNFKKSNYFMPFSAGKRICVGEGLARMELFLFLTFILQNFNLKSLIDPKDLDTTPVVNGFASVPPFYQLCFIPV
Chain of Nuclear receptor subfamily 1 group I member 2 (Homo sapiens) (O75469 whole entry, looked up): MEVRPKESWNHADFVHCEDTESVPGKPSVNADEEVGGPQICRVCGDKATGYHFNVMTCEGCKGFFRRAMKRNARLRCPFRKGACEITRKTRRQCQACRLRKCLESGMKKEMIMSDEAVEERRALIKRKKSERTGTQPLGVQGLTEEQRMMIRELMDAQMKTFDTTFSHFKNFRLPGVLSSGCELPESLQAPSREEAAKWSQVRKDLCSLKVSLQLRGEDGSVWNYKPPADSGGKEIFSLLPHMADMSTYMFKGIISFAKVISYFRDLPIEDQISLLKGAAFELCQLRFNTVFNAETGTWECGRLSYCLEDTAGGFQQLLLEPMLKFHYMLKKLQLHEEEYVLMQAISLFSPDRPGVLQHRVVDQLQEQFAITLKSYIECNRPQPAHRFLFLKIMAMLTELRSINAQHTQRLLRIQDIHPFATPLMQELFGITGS
Chain of Cytochrome P450 2C9 (Homo sapiens) (P11712 whole entry, looked up): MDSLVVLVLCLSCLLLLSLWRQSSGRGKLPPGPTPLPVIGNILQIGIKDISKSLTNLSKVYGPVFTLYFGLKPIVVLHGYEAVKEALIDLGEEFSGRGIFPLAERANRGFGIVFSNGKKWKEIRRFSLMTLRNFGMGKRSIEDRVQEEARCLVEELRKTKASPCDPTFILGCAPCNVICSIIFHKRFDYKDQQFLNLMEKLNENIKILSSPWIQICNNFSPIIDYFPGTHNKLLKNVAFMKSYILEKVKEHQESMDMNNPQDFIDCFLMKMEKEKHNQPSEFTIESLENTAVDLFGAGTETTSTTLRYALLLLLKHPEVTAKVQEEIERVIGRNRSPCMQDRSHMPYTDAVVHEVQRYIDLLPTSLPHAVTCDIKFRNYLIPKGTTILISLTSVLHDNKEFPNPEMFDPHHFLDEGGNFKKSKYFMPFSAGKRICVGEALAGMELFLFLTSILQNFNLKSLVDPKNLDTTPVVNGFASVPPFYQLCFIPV
Chain of Cytochrome P450 1A2 (Homo sapiens) (P05177 whole entry, looked up): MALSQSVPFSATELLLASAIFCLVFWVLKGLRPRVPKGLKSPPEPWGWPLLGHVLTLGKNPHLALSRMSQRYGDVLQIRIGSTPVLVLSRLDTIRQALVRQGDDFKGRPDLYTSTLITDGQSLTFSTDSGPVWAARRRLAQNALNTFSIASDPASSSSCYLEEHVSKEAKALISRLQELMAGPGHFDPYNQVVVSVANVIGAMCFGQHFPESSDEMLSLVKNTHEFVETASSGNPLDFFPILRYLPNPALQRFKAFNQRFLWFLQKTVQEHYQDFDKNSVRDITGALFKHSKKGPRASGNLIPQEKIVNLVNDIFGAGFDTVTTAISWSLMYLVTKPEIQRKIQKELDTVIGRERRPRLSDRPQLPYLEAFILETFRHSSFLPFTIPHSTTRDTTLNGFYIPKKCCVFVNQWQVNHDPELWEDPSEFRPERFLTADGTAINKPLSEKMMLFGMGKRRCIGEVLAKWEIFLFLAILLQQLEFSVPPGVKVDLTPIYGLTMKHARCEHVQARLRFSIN

Regarding `NNc1nnc(NN)c2ccccc12`, in [1], the call was inactive. Also, the Potency entry in assay [2], in [3], in assay [4], in [5], in assay [6] and in assay [7] was “inactive” each time. The Potency result in assay [8], in assay [9] and in assay [11] was “inactive” each time. In [10], the Potency was 36.3 µM (active).
Consider `COc1cc(NS(=O)(=O)c2ccc(N)cc2)nc(OC)n1`, for which the molecule was classed as inactive in assay [1] and in [12]. The Potency result in assay [2], in assay [3], in [4], in assay [6], in assay [7] and in [8] was “inactive” throughout. Besides, the Potency result in [14], in assay [9], in assay [10], in assay [11] and in assay [15] was “inactive” each time. In addition, the max activation in assay [13] is -2.35%.
As to `CCO[Si](CCCS)(OCC)OCC`, the molecule was called inactive in assay [1]. Moreover, the Potency entry in assay [2], in assay [3], in assay [4], in assay [5], in assay [6] and in [10] was “inactive” in each case. Also, the Potency result in assay [11] is “inactive”. Further, the Potency in assay [9] and in [15] was 35.6 µM (active) throughout.
As for `CC(C)(C)c1cc(CCC(=O)NN)cc(C(C)(C)C)c1O`, the molecule was classed as inactive in [1] and in assay [12]. The Potency entry in [2], in assay [4], in assay [5] and in assay [11] was “inactive” each time. Also, the Potency is 34.4 µM (active) in assay [6]; 35.6 µM (active) in [14]; 6.33 µM (active) in assay [9]; 5.03 µM (active) in assay [16]; 8.94 µM (active) in assay [10]; 0.159 µM (active) in [15].
For the molecule `O=C(O)Cc1cn(-c2ccccc2)nc1-c1ccc(Cl)cc1`, the molecule was called inactive in [1]. Moreover, the Potency entry in assay [2], in assay [3], in assay [5], in assay [6], in assay [7] and in [8] was “inactive” throughout. The Potency result in assay [14], in assay [10], in assay [11] and in assay [15] was “inactive” in each case. The max activation in [13] was -1.93%. Moreover, the Potency in assay [16] was 5.49 µM (active).
Turning to `CCCCCCCCOS(=O)(=O)O`, the molecule was classed as inactive in assay [1] and in [12]. Besides, the Potency entry in assay [2], in assay [3], in [5], in assay [6], in [14] and in assay [11] was “inactive” in each case. For the same molecule, the Potency entry in assay [15] was “inactive”. In [9], the Potency is 71 µM (active).
On to `O=C(O)c1cc(Br)c(O)c(Br)c1`, for which the call in assay [1] was inactive. The Potency entry in [2], in assay [3], in [4], in assay [6], in assay [11] and in [15] was “inactive” throughout. The Potency in assay [9] was 7.96 µM (active); in [16], 71 µM (active); in [10], 39.9 µM (active).
With `CC(=O)NCc1c(I)c(NC(C)=O)c(I)c(C(=O)O)c1I`, in assay [1], the call was inactive. Besides, the Potency result in assay [2], in assay [3], in assay [5], in assay [6], in assay [7] and in assay [8] was “inactive” in each case. Moreover, the Potency entry in assay [10], in [11] and in [15] was “inactive” in each case. The max activation in assay [13] was -0.535%.
As to `CNC(=O)[C@H]1O[C@@H](n2cnc3c(NCc4cc(Cl)ccc4OCc4cc(C)no4)ncnc32)[C@H](O)[C@@H]1N`, the molecule was called inactive in assay [1] and in assay [12]. For the same molecule, the Potency result in [2], in assay [4], in [5], in assay [6], in assay [14] and in [9] was “inactive” each time. Moreover, the Potency entry in assay [16], in [10] and in [11] was “inactive” in each case.
Regarding `O=C(CCNNC(=O)c1ccncc1)NCc1ccccc1`, the result in assay [1] and in assay [12] was inactive. The Potency entry in assay [2], in assay [3], in [5], in [6] and in assay [11] was “inactive” in each case. Besides, the Potency in [14] was 15.5 µM (active); in assay [9], 11 µM (active); in assay [16], 4.9 µM (active).
